# What was measured:
# Assay in all cases: thermal shift delta Tm vs DMSO control; higher = stronger stabilization (binding)
# Conditions in all cases: 12.5 µM; protein concentration 2 µM
# [1] = test system: LOC_OS01G01410-cb001
# Summary of the method: (§1)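 Rice kinase domain constructs, made in E. coli and purified, were placed in 96-well plates at 2 μM in 19.5 μl of 100 mM potassium phosphate pH 7.5, 150 mM NaCl, 10% glycerol and 5 × SYPRO Orange, with compound in DMSO. A temperature ramp from 25°C to 95°C at 0.05°C/s was used for differential scanning fluorimetry. The melting temperature shift is a triplicate mean compared with DMSO-only protein, derived from Boltzmann fits.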
# [2] = test system: LOC_OS01G02750-cb003
# Summary of the method: as §1
# [3] = test system: LOC_OS01G10900-cb004
# Summary of the method: as §1
# [4] = test system: LOC_OS01G13800-cb001
# Summary of the method: as §1
# [5] = test system: LOC_OS01G14860-cb001
# Summary of the method: as §1
# [6] = test system: LOC_OS01G21960-cb002
# Summary of the method: as §1
# [7] = test system: LOC_OS01G39600-cb002
# Summary of the method: as §1
# [8] = test system: LOC_OS01G48390-cb002
# Summary of the method: as §1
# [9] = test system: LOC_OS01G51400-cb002
# Summary of the method: as §1
# [10] = test system: T1, LOC_OS01G52050-cb004
# T1 sequence (whole entry): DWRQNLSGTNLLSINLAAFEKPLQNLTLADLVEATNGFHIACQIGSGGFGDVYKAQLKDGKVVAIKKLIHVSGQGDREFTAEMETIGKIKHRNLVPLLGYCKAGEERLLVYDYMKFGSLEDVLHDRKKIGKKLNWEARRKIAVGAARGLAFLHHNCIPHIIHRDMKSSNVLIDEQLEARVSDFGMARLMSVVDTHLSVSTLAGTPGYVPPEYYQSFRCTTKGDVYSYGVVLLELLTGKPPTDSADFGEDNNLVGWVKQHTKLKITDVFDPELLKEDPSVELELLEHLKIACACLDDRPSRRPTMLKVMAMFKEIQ
# Summary of the method: as §1
# 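Also: purified Escherichia coli-expressed rice kinase domain construct.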
Structure (SMILES),thermal shift delta Tm [1],thermal shift delta Tm [2],thermal shift delta Tm [3],thermal shift delta Tm [4],thermal shift delta Tm [5],thermal shift delta Tm [6],thermal shift delta Tm [7],thermal shift delta Tm [8],thermal shift delta Tm [9],thermal shift delta Tm [10]
CCC[C@H](NC(=O)/C(C#N)=C/c1cccc(Br)n1)c1ccccc1 [Degrasyn (WP1130)],-2.54 °C,-8.18 °C,0.28 °C,0.06 °C,-2.02 °C,0.19 °C,-4.1 °C,-0.09 °C,-1.59 °C,-3.54 °C
Clc1ccc(C2(c3ccc(-c4cn[nH]c4)cc3)CCNCC2)cc1,0.09 °C,0.73 °C,0.17 °C,0.44 °C,0.54 °C,0.46 °C,-0.39 °C,0.45 °C,0 °C,0.38 °C
CCS(=O)(=O)N1CCN(c2ccc(Nc3ncc(C(N)=O)c(NC4CC4)n3)cc2)CC1,5.29 °C,1.8 °C,1.08 °C,0.55 °C,3.61 °C,2.53 °C,4.63 °C,1.17 °C,1.11 °C,5.37 °C
O=C1NC(=O)C(=Cc2ccc(-c3ccc(F)cc3)o2)S1 (stereo in doubt),0.61 °C,1.08 °C,0.58 °C,0.53 °C,0.85 °C,1.54 °C,0.11 °C,0.58 °C,0.18 °C,0.58 °C
COc1ccc(Oc2cc(NCCC(F)(F)F)c3ncc(-c4ccc(C(=O)NC5CC5)c(C)c4)n3n2)c(F)c1F,0.28 °C,1.7 °C,-0.65 °C,0.15 °C,0.68 °C,-0.46 °C,1.84 °C,0.14 °C,0.75 °C,1.81 °C
O=C1Nc2ccc(CN3C(=O)CSC3=O)cc2/C1=C/c1cc(CN2CCOCC2)c[nH]1,1.25 °C,3.61 °C,0.75 °C,0.08 °C,0.42 °C,0.16 °C,0.49 °C,1.28 °C,0.13 °C,2.79 °C
CO[C@H]1C[C@@H]2CC[C@@H](C)[C@@](O)(O2)C(=O)C(=O)N2CCCC[C@H]2C(=O)O[C@H]([C@H](C)C[C@@H]2CC[C@@H](O)[C@H](OC)C2)CC(=O)[C@H](C)/C=C(\C)[C@@H](O)[C@@H](OC)C(=O)[C@H](C)C[C@H](C)/C=C/C=C/C=C/1C [Rapamycin (Sirolimus)],0.87 °C,0.22 °C,-0.07 °C,-0.01 °C,0.33 °C,0.21 °C,0.05 °C,0.16 °C,0.12 °C,-0.13 °C
Nc1ccc(C(=O)Nc2cccc(-c3nc(N4CCOCC4)c4oc5ncccc5c4n3)c2)cn1,1.9 °C,1.58 °C,1.27 °C,0.49 °C,0.58 °C,0.56 °C,0.13 °C,0.28 °C,0.29 °C,0.45 °C
O=C(c1cccc(Cl)c1F)N1CCN(Cc2cccc(Nc3nccs3)n2)CC1,0.64 °C,0.86 °C,0.24 °C,-0.45 °C,4.28 °C,0.14 °C,2.61 °C,1.3 °C,0.25 °C,4.36 °C
O=C1NCCc2[nH]c(-c3ccncc3)cc21,0.69 °C,-0.36 °C,0.12 °C,0.78 °C,5.61 °C,2.12 °C,-0.24 °C,0.48 °C,0.19 °C,1.31 °C
O=C(Nc1cccc(C(F)(F)F)c1)c1cccc2cc(Oc3cc(CO)ncn3)ccc12,0.74 °C,0.11 °C,0.77 °C,0.56 °C,0.71 °C,0.94 °C,-0.03 °C,0.4 °C,0.1 °C,0.38 °C
C[C@@H](N)[C@H]1CC[C@H](C(=O)Nc2ccncc2)CC1,1.02 °C,0.15 °C,0.1 °C,0.65 °C,0.11 °C,0.84 °C,0.45 °C,0.65 °C,0.29 °C,-0.08 °C
C[C@@H]1COCCN1c1cc(=O)n2c(n1)N(Cc1cncc(Cl)c1)[C@H](C(F)(F)F)CC2,0.21 °C,1.55 °C,0.48 °C,1.15 °C,0.32 °C,0.45 °C,0.34 °C,0.95 °C,0.31 °C,0.49 °C
C[C@H](Nc1ncnc2[nH]cnc12)c1cc2ccc(F)cc2nc1-c1ccccn1,0.51 °C,2.1 °C,0.26 °C,0.16 °C,0.16 °C,0.92 °C,-0.54 °C,0.94 °C,0.64 °C,0.37 °C
C[C@@H]1COC(Nc2ccc3ncnc(Nc4ccc(OCc5nccs5)c(Cl)c4)c3c2)=N1 [Varlitinib],2.18 °C,0.28 °C,0.95 °C,0.39 °C,1.1 °C,2.04 °C,0.66 °C,1.02 °C,0.22 °C,0.92 °C
COc1cc2nccc(Oc3ccc(NC(=O)c4cn(C(C)C)c(=O)n(-c5ccc(F)cc5)c4=O)cc3F)c2cc1OC,0.17 °C,1.65 °C,-0.15 °C,0.61 °C,0.98 °C,0.2 °C,0.41 °C,0.32 °C,0.13 °C,4.45 °C
O=C(Nc1nc2cccc(-c3ccc(CN4CCS(=O)(=O)CC4)cc3)n2n1)C1CC1 [Filgotinib (GLPG0634)],0.4 °C,0.46 °C,0.17 °C,0.3 °C,0.5 °C,0.89 °C,-0.06 °C,0.26 °C,0.32 °C,1.03 °C
Cc1ccc(Nc2nccc(N(C)c3ccc4c(C)n(C)nc4c3)n2)cc1S(N)(=O)=O [Pazopanib],2.16 °C,0.45 °C,1.67 °C,-0.48 °C,0.04 °C,0.56 °C,1.25 °C,4.34 °C,0.23 °C,0.91 °C
CO[C@@H](C(=O)N1Cc2[nH]nc(NC(=O)c3ccc(N4CCN(C)CC4)cc3)c2C1)c1ccccc1,3 °C,1.69 °C,6.13 °C,-0.31 °C,0.54 °C,0.38 °C,1.14 °C,3.55 °C,0.01 °C,0.36 °C
CN(C[C@@H]1COCCO1)S(=O)(=O)Nc1ccc2ccc3ncc(-c4cnn(C)c4)cc3c(=O)c2c1,2.9 °C,3.39 °C,1.59 °C,-0.75 °C,0.52 °C,1.85 °C,2.41 °C,0.37 °C,0.29 °C,10.3 °C

# From the supplement of paper PMC9694430
